From PubChem BioAssay (EPA / NIEHS)
Several values for one entry are separate records, joined by “and”; a condition that tells them apart may be missing. Equal values may be shown once. Activity calls are given as the source filed them. Rule for the calls: active = hit-call score of the fitted dose curve at least 0.9, where 1 is the maximum; inactive = score below 0.9.

test: BSK_BE3C_SRB: Viability Assessment in the BioMAP Diversity Plus: BE3C Assay (AID 2283028); conditions: primary human bronchial epithelial cells;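 for AC50: fitted both ways so AC50 may mark signal gain or loss versus DMSO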
Summary of the method: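 Human bronchial epithelial primary cells in confluent culture, 24 h after chemical dosing; total protein by 0.1% SRB staining after 10% TCA fixation, read at 560 nm. Bidirectional fitting versus DMSO baseline.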

Structure (SMILES) | outcome | AC50
O=P(O)(O)CCC(F)(F)C(F)(F)C(F)(F)C(F)(F)C(F)(F)C(F)(F)C(F)(F)C(F)(F)F | inactive | –
CCC(C)c1ccccc1O (stereo unspecified) | inactive | –
O=C(O)C(F)(F)OC(F)(F)C(F)(F)OC(F)(F)C(F)(F)OC(F)(F)C(F)(F)C(F)(F)C(F)(F)F | – | 7.88 µM (active) and 7.84 µM (active)
CCCCCCCCCCCCCCC | inactive | –
O=C1NS(=O)(=O)c2ccccc21 | inactive | –
C[C@]12CC[C@@H]3c4ccc(O)cc4CC[C@H]3[C@@H]1C[C@@H](O)[C@@H]2O | inactive | –
CCOC(=O)CN[C@@H](C(=O)N1CC[C@H]1C(=O)NCc1ccc(/C(N)=N/O)cc1)C1CCCCC1 | inactive | –
CCCCC(CC)C(=O)OCCOCCOCCOCCOC(=O)C(CC)CCCC (stereo unspecified) | inactive | –
Clc1ccc(Nc2nnc(Cc3ccncc3)c3ccccc23)cc1 | inactive | –
Cc1cccc2c1ccc1ccccc12 | inactive | –
CC(C)(C)c1ccc(O)c(O)c1 | inactive | –
CN(C)c1ccc(C(=C2C=CC(=[N+](C)C)C=C2)c2ccccc2)cc1 | – | 2.72 µM (active)
O=P(O)(O)CCC(F)(F)C(F)(F)C(F)(F)C(F)(F)C(F)(F)C(F)(F)F | inactive | –
O=S(=O)(O)C(F)(F)C(F)(F)C(F)(F)C(F)(F)C(F)(F)C(F)(F)C(F)(F)C(F)(F)C(F)(F)C(F)(F)F | – | 12.9 µM (active) and 10.8 µM (active)
O=C(NO)c1ccccc1 | inactive | –
CC[N+](CC)(CC)Cc1ccccc1 | inactive | –
O=C(c1ccccc1)c1ccccc1 | inactive | –
OCC(F)(F)C(F)(F)C(F)(F)C(F)(F)C(F)(F)C(F)(F)C(F)(F)C(F)(F)C(F)(F)C(F)(F)C(F)(F)F | inactive | –

Structure (SMILES) | outcome | AC50
Cc1[nH]nc2c1N=C(c1ccccc1Cl)c1cc([N+](=O)[O-])ccc1N2 | – | 20.3 µM (active)
O=C(NCc1ncc(C(F)(F)F)cc1Cl)c1c(Cl)cccc1Cl | inactive | –
N=C(N)c1ccc(OCCCCCOc2ccc(C(=N)N)cc2)cc1 | inactive | –
C=CC(C)(CCC=C(C)C)OC(C)=O (stereo unspecified) | inactive | –
CCCCCCCCCCCCCCCCCC[N+](C)(C)Cc1ccccc1 | inactive | –
O=C(O)CCC(F)(F)C(F)(F)C(F)(F)C(F)(F)C(F)(F)C(F)(F)F | inactive | –
Oc1ccc(Cc2ccccc2O)cc1 | inactive | –
CCCCC=O | inactive | –
CN(CCO)S(=O)(=O)C(F)(F)C(F)(F)C(F)(F)C(F)(F)C(F)(F)C(F)(F)C(F)(F)C(F)(F)F | inactive | –
COCN(COC)c1nc(N(COC)COC)nc(N(COC)COC)n1 | inactive | –
O=C1c2ccc(O)c(O)c2C(=O)c2c(O)ccc(O)c21 | inactive | –
OCCN1CN(CCO)CN(CCO)C1 | inactive | –
CCCCc1oc2ccccc2c1C(=O)c1cc(I)c(OCCN(CC)CC)c(I)c1 | – | 25.4 µM (active)
O=C(O)CCC(F)(F)C(F)(F)C(F)(F)C(F)(F)C(F)(F)F | inactive | –
CN(Cc1cnc2nc(N)nc(N)c2n1)c1ccc(C(=O)N[C@@H](CCC(=O)O)C(=O)O)cc1 | inactive | –
O=C(CC(=O)C(F)(F)C(F)(F)C(F)(F)F)c1cccs1 | – | 30 µM (active) and 37.9 µM (active)
CS(=O)(=O)c1ccc([C@@H](CC2CCCC2)C(=O)Nc2cnccn2)cc1Cl | inactive | –
CC1=NN(c2ccccc2)C(=O)C1 | inactive | –
